Assay outcomes as filed in PubChem.
Hits are enriched below; roughly 4.2% of the tested compounds scored in any of these assays.
DAX1 StAR inh – DAX1 (NR0B1) inhibition, primary screen; HEK293T StAR-luciferase reporter, SF-1/DAX-1 repression relief; inhibition, % at 6.8 µM; actives 1.1% (n = 370,000);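 active means inhibition above the mean over all tested compounds plus 3 SD, cut at about 3.6% in these data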;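 further: 0% = DAX-1 cells with DMSO and 100% = cells lacking DAX-1 with DMSO; higher inhibition means more luminescence from relief of DAX-1 repression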
esBAF inh – blocks esBAF chromatin remodeling in mouse ES cells | Bmi1-luciferase knock-in reporter, 24 h; 100% = twice the neutral-well signal | reporter increase, % at 12.5 µM | actives 2% (n = 350,000); in the data active means activation above about 40%;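 further: 0% = median of the plate's neutral control wells and 100% = double that signal; a rise in the Bmi1 reporter signal indicates esBAF inhibition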
hgDAF12 agonist – agonists of H. glycines DAF-12 nuclear receptor; activation, % at 6.8 µM; actives 1.8% (n = 370,000); HEK293 GAL4-hgDAF12 UAS-luciferase reporter, agonist luminescence; normalized to butyrate control;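 active means activation above a cutoff set at the mean of all screened compounds plus 3 SD, cut at about 10% in these data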;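 further: 0% = DMSO wells and 100% = sodium butyrate wells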
hcDAF12 agonist – activators of H. contortus DAF-12 nuclear receptor | actives 1.4% (n = 370,000) | AID 652067 | HEK293 hcDAF-12 lit1-tk-luc reporter, luminescence; 0% DMSO, 100% Δ7-dafachronic acid | activation, % at 6.8 µM;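 active means activation above the mean of all tested compounds plus 3 SD, cut at about 5.5% in these data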;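 further: 100% = response to 3 µM Δ7-dafachronic acid high control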
Wnt bcat act – Wnt/beta-catenin pathway activation. Wnt/beta-catenin reporter cell assay, activator, plate reader. activation, % at 9.35 µM. actives 1.2% (n = 300,000). AID 743398; in the data active means activation above about 30%, passing the limit was not always enough;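 further: 0% = neutral control wells and 100% = positive control wells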
ssDAF-12 act – activators of S. stercoralis DAF-12 nuclear receptor; actives 1% (n = 370,000); activation, % at 6.8 µM; HEK293 ssDAF-12/GRIP1 lit1-tk-luc reporter, luminescence; % of 3 µM dafachronic acid response;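 active means activation above the mean over all tested compounds plus 3 SD, cut at about 0.9% in these data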;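 further: 0% = DMSO-only wells and 100% = 3 µM delta7-dafachronic acid wells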
* marks the source's active call; other numbers are inactive results; . = no result given.

SMILES	DAX1 StAR inh	esBAF inh	hgDAF12 agonist	hcDAF12 agonist	Wnt bcat act	ssDAF-12 act
C/C(=N\NC(=O)c1ccccc1O)c1ccc(Br)s1	1	.	11*	-1	19	-1
Cc1ccc(S(=O)(=O)N(C)C[C@H]2OCCCC[C@H](C)Oc3ccc(NC(=O)Nc4ccccc4)cc3C(=O)N([C@@H](C)CO)C[C@@H]2C)cc1	.	-6	.	.	.	.
CC(=O)c1ccc(Oc2ncnc3sccc23)cc1	3	.	11*	2	7	-1
CC(=O)N1CCc2c(sc(NC(=O)c3ccc([N+](=O)[O-])o3)c2C#N)C1	-1	.	2	2	67*	0
Cc1nn(-c2ccccc2)c(C)c1C(=O)OCC(=O)NC12CC3CC(CC(C3)C1)C2	.	50*	.	.	0	.
O=C(NCCN1CCCCCC1)c1ccc(N2CCCC2=O)cc1	0	-4	2	2	.	0
COc1cc(/C=C/C(=O)N2C(=O)c3cccc(N)c3C2=O)cc(OC)c1OC	0	20	-1	-1	135*	-2
COC(=O)C[C@@H]1CC[C@H]2[C@H](COc3ccc(NS(C)(=O)=O)cc3C(=O)N2C)O1	.	-1	.	.	.	.
CNC[C@H]1OCCCC[C@@H](C)Oc2ccc(NS(=O)(=O)c3ccc(OC)cc3)cc2C(=O)N([C@@H](C)CO)C[C@@H]1C	.	-2	.	.	.	.
O=C(Nc1ccc(-c2nc3ncccc3o2)cc1)c1ccco1	2	.	11*	3	27	0
NC1=NN=C(c2ccc3c(c2)OCCO3)CS1	4.5*	-49	13*	3	7	-1
O=C(Nc1nnc(Cc2ccccc2)s1)Nc1ccccc1F	1	53*	-2	-2	25	-1
O=[N+]([O-])c1ccc2nc(-c3ccncc3)[nH]c2c1	0	.	4	2	-3	-1
CC(C)NC(=O)N(C)C[C@H]1Oc2ccc(NC(=O)CCC(F)(F)F)cc2C(=O)N([C@H](C)CO)C[C@H]1C	.	3	.	.	.	.
Cc1cccc(-n2c(SCC(=O)N(C)C3CCS(=O)(=O)C3)nc3ccccc3c2=O)c1C (stereo unspecified)	-2	-2	-4	0	-1	-1
O=C(Nc1nccs1)c1ccc(CSc2ccccc2)o1	6.2*	39	9	2	38*	0
CC(C)C(=O)Nc1ccc2c(c1)C(=O)N(C)[C@H]1CC[C@H](CC(=O)Nc3ccccc3F)O[C@@H]1CO2	.	-1	.	.	.	.
Clc1ccc(-c2noc(CN3CCCC3)n2)cc1	1	44*	3	1	0	0
Cc1noc(-c2ccc(Cl)cc2)c1C(=O)O/N=C(\N)c1ccc(C(C)(C)C)cc1	0	.	2	0	-5	-2
CCCNC(=O)N1C[C@H](C)[C@H](OC)CN(C)C(=O)c2cc(NC(=O)CCC)ccc2OC[C@H]1C	.	0	.	.	.	.
COc1cc(/C=N/NS(=O)(=O)c2ccc(C)cc2)ccc1OCc1cccc(C(=O)O)c1	2	-65	10*	3	-1	0
C[C@@H]1CN([C@H](C)CO)C(=O)c2cc(NS(=O)(=O)c3ccccc3)ccc2O[C@@H]1CN(C)C(=O)Nc1ccc2c(c1)OCO2	.	8	.	.	.	.
CC(=O)Nc1ccc(NC(=O)/C(Cl)=C/c2ccccc2)cc1	0	53*	3	2	-1	-1
O=C(COc1ncnc2cc(Cl)ccc12)c1ccccc1	1	71*	1	0	-1	-1
CC(C)(C)c1ccc(C(=O)NC(=S)Nn2cnnc2)cc1	1	44*	0	2	10	-1
SMILES	DAX1 StAR inh	esBAF inh	hgDAF12 agonist	hcDAF12 agonist	Wnt bcat act	ssDAF-12 act
Cc1ccc(-c2cc3onc(-c4ccccc4)c3c(=O)n2C)cc1	1	-58	-4	0	-5	-2
O=C(O)CSc1nnc(CSc2nc3ccccc3s2)n1-c1ccccc1	0	3	2	0	-1	-1
CO[C@H]1CN(C)C(=O)c2ccc(NC(=O)C3CC3)cc2OC[C@@H](C)N(C(=O)c2ccccc2)C[C@@H]1C	.	0	.	.	.	.
COC(=O)c1c(NC(=O)Cc2ccccc2)sc2c1CCN(C(C)C)C2	1	-10	5	-2	2	-2
CCC(=O)N1[C@@H]2Cn3c(ccc(C4=CCCC4)c3=O)[C@H]1[C@@H](C(=O)N[C@@H](C)c1ccccc1)[C@@H]2CO	.	-1	.	.	.	.
COc1ccccc1-c1ccc([C@@H]2[C@@H](C#N)N(C(=O)NC(C)C)[C@@H]2CO)cc1	.	0	.	.	.	.
CN(CCOc1ccccc1)C(=O)c1ccc2c(c1)OCO2	1	43*	6	1	-2	0
Cc1ccccc1C(=O)c1cccn1CC(=O)NCc1cccc(Cl)c1	0	64*	2	1	5	-1
Nc1c2c(=O)oc(-c3ccccc3)cc2nn1-c1ccccc1	2	70*	9	0	.	-1
Cc1cc(/C=C2/NC(=O)NC2=O)c(C)n1-c1ccccn1	1	-14	1	3	-3	0
CCCCOc1ccc(C(=O)Nc2ccc3c(c2)OCO3)cc1	1	42*	1	2	35*	-1
CO[C@@H]1CN(C)C(=O)c2cc(NS(=O)(=O)c3ccccc3)ccc2OC[C@H](C)N(C(=O)NC(C)C)C[C@@H]1C	.	-3	.	.	.	.
COc1ccc(-c2nc3ccc([N+](=O)[O-])cc3[nH]2)cc1	4.5*	.	19*	6.3*	50*	1.8*
Cc1cc(C(=O)Nc2cccc3c2O[C@@H](CN(C)Cc2ccc(C(F)(F)F)cc2)[C@H](C)CN([C@@H](C)CO)C3=O)n(C)n1	.	-1	.	.	.	.
COC(=O)c1ccc(N2CCN(C(=O)C3CC3)CC2)c([N+](=O)[O-])c1	0	-3	-2	0	3	-1
COc1ccc(NC(=O)Nc2ccc3c(c2)C(=O)N([C@@H](C)CO)C[C@H](C)[C@@H](CN(C)Cc2ccc(C(F)(F)F)cc2)OCCCC[C@@H](C)O3)cc1	.	2	.	.	.	.
Cc1c(-c2ccc(Cl)cc2)oc(=O)c2c(N)n(-c3ccccc3)nc12	0	31	2	-1	21	-1
O=C(NC(=S)N(CCO)Cc1ccccc1)c1ccc(S(=O)(=O)N2CCCC2)cc1	0	.	3	0	45*	2.0*
C[C@@H]1CN([C@H](C)CO)C(=O)c2cc(-c3cccc(C(=O)N(C)C)c3)cnc2O[C@H]1CN(C)S(=O)(=O)c1ccccc1	.	-8	.	.	.	.
C[C@H]1CN([C@@H](C)CO)C(=O)c2cc(NC(=O)CCC(F)(F)F)ccc2O[C@H]1CN(C)S(=O)(=O)c1cccs1	.	1	.	.	.	.
CCOc1ccc2cc(/C=C/C(=O)c3ccco3)c(Cl)nc2c1	0	57*	4	2	.	-1
O=C(Nc1ncc(Cc2cccc(Cl)c2)s1)C1=NCCN1	0	1	4	-1	-4	-2
